In PubChem BioAssay AID493240 (Broad Institute, 2011):
Out of some 1,300 compounds screened, about 270 (21%) were called active. How the calls were made is not given here. A selection follows. Measured potencies and affinities stand elsewhere.

Test: cytotoxicity in parental SK-MEL-5 melanoma cells – cell-based, CellTiter-Glo, cherry-picked, set 3, orthogonal assay for MITF inhibitor project, dose response (AID 493240)
Details: SK-MEL-5 viability, ATP luminescence (CellTiter-Glo), 24 h; series mostly up to 35 µM

SMILES | outcome
CC1(C)CC(=O)C=C(NC2=CC3OC(c4ccccc4)OCC3OC2=O)C1 (stereo not drawn) | inactive
O=[N+]([O-])/C=C\c1ccc(N2CCCC2)c(F)c1 | inactive
O=C(NCc1cccs1)c1nc2c(nnn2Cc2ccccc2Cl)c(=O)[nH]1 | inactive
COc1ccc(C2C(C#N)=C(N)Oc3c2oc(CO)cc3=O)cc1 (stereo not drawn) | inactive
O=C(O)c1ccc(N/N=C/c2ccc3nccnc3c2)cc1 | inactive
COc1cc([N+](=O)[O-])cc(/C=N/NC(=O)c2ccc(NC(=O)c3ccc(C)cc3)cc2)c1O | inactive
CCN1CCN(c2ccc(S(=O)(=O)N3CCOCC3)cc2NC(=O)/C=C/c2ccc([N+](=O)[O-])cc2)CC1 | inactive
CCN1CCN(c2ccc(S(=O)(=O)N3CCCCC3)cc2NC(=O)/C=C/c2ccc([N+](=O)[O-])cc2)CC1 | inactive
O=C(NC1CCCC(C(F)(F)F)C1)c1ccc([N+](=O)[O-])o1 (stereo not drawn) | inactive
COc1cccc(-c2ccc3c(N)c(C(=O)NC4CC4)sc3n2)c1 | inactive
CC(Oc1cccc(Br)c1)C(=O)NNC(=O)c1ccccn1 (stereo not drawn) | inactive
C/C(=N\NC(=O)C(c1ccccc1)c1ccccc1)c1ccccn1 | inactive
CC1CCN(c2ccc(NC(=O)c3cccnc3)cc2)CC1 | inactive
COC(=O)c1ccc(/C=N/Nc2nc(C)c(C)s2)cc1 | inactive
CS/C(N)=N/N=C/c1ccc2c(c1)OCO2 | inactive
COc1cc2c(cc1OC)C(C)N(S(=O)(=O)c1cnc(Cl)c(Cl)c1)CC2 (stereo not drawn) | inactive
COc1cc(CN2CCC(C(N)=O)CC2)ccc1OCc1ccccc1 | inactive
CCOc1ccc(N/C=C/C(=O)c2ccc(OC)c(OC)c2)cc1 | inactive
N/C(=N\OC(=O)c1ccc(Cl)cc1Cl)c1ccncc1 | inactive
O=C1CN(c2ccccc2)C(=S)N1C(=O)c1ccccc1 | inactive
O=C1C=CC(=C(c2ccc(O)cc2)c2ccc(O)cc2)C=C1 | inactive
COc1ccccc1-c1cc(C(F)(F)F)nc(S(C)(=O)=O)n1 | inactive
COC(=O)CCS(=O)(=O)c1nc(-c2ccccc2)cc(C(F)(F)F)n1 | inactive
N=C1C(c2nc3ccccc3[nH]2)=C(O)CN1C1CCCCC1 | inactive

SMILES | outcome
Cc1ccc(C(=O)Nc2ccccc2Cl)cc1 | inactive
Cc1cc(C(=O)CCl)c(C)n1CCc1ccc(F)cc1 | inactive
Cc1ccc2nc(NC(=O)CSCC(=O)OCC(=O)c3ccccc3)sc2c1 | inactive
CCCCN=C(C)c1c(O)c2ccccc2oc1=O | inactive
Cc1ccc(NC(=O)c2ccccc2)cc1 | inactive
O=C(Nc1ccc(Cl)cc1)Nc1cccc(C(=O)O)c1 | inactive
COc1ccc(NC(=O)NC(=O)c2ccccc2)cc1 | inactive
Cc1oc(=O)c(NC(=O)c2ccccc2)cc1C(=O)c1ccccc1 | inactive
COc1ccc(COC(=O)c2cc([N+](=O)[O-])ccc2N2CCOCC2)cc1F | inactive
CN(C)c1ccc(/C=C/c2cccc[n+]2[O-])cc1 | inactive
Cc1ccc(NC(=O)Cc2noc3ccccc23)cc1 | inactive
CC(=NNc1nc2ccccc2o1)c1cc2ccccc2cn1 | inactive
COC(=O)c1ccc(COc2ccc3c(c2)CCC3)o1 | inactive
Fc1ccc(-c2nnc(-c3ccc(F)cc3)o2)cc1 | inactive
COc1cccc(-c2nnc3sc(-c4cccs4)nn23)c1 | inactive
Nc1ncnc(Sc2ncccn2)c1[N+](=O)[O-] | inactive
O=C(CSc1ccccn1)c1ccc2c(c1)OCO2 | inactive
O=C(CCl)N1CCN(S(=O)(=O)c2ccc3c(c2)CCC3)CC1 | inactive
O=C(Nc1nc(-c2ccccn2)cs1)c1ccc([N+](=O)[O-])o1 | inactive
N#C/C(=C(/O)CCl)c1nc2ccccc2[nH]1 | inactive
C/C(=C\c1ccccc1)C(=O)Nc1ccc(Cl)cn1 | inactive
COc1cc(SC)ccc1C(=O)NCCOc1ccccc1Cl | inactive
CCn1c(=O)c(C(=O)NCc2ccccc2Cl)c(O)c2ccccc21 | inactive
COCCNC(=O)c1cc2sc3ccccc3c2s1 | inactive

SMILES | outcome
O=c1nc(N/N=C/c2ccccn2)cn[nH]1 | inactive
O=C(CCl)N(c1ccccc1)c1c[nH]c2ccccc12 | inactive
Cc1ccc(NC(=O)Nc2ccccc2)nc1 | inactive
FC(F)(F)c1cc(CCN2CCNC[C@@H]2Cc2ccccc2)cc(C(F)(F)F)c1 | inactive
CCSc1ccccc1C(=O)n1nnc2ccccc21 | inactive
Cc1cc(C(=O)COc2cccnc2[N+](=O)[O-])c(C)n1-c1ccccc1 | inactive
Cc1cc(C)c2ccc(N)nc2c1O | inactive
Cc1cc(C(F)(F)F)c2c(N)c(C(=O)Nc3cc(C)on3)sc2n1 | inactive
O=C(Cn1cnc2c(oc3ccccc32)c1=O)c1ccccc1 | inactive
Cc1nc(C)c(C(=O)N/N=C/c2cc(Br)ccc2O)s1 | inactive
CCCCNc1nc(=S)n(-c2ccccc2)c(C)c1C(C)=O | inactive
COCCn1c(C)cc(C(=O)COC(=O)c2ccccc2Br)c1C | inactive
CCC(=O)NCCc1nc2cc(NC(=O)c3cccc([N+](=O)[O-])c3)ccc2n1C | inactive
CC(C)(C)c1ccc(/C=N/Nc2ccc(C(=O)O)cc2)cc1 | inactive
Cc1ccc(/C=N/Nc2ccc(C(=O)O)cc2)s1 | inactive
COc1cccc(CNc2nc3ccccc3n2C)c1O | inactive
CC(=O)N(c1nnc(-c2cccc(C)c2)s1)C1CCCC1 | inactive
CCOC(=O)c1ccc2nc(C)c(CCC(C)=O)c(Cl)c2c1 | inactive
CCCOCc1ccc(O)c2ncccc12 | inactive
O=S(=O)(c1ccc(Cl)cc1)N1CCN(Cc2ccc(O)c3ncccc23)CC1 | inactive
O=C(CSC(=S)N1CCCCC1)c1c(F)cccc1F | inactive
c1ccc(Cc2cc(-c3ccccc3)on2)cc1 | inactive
COc1cc2c(c(OC)c1OC)-c1ccc(OC)c(=O)cc1C(NC(C)=O)CC2 (stereo not drawn) | inactive
CCN1c2ccccc2NC2C1C(C(C)=O)C(=O)N2c1ccc(Cl)cc1 (stereo not drawn) | inactive

SMILES | outcome
COc1cnc(-c2ccccn2)nc1NC(C)C | inactive
N#CCSc1nc2ccccc2c2nc3ccccc3n12 | inactive
Cc1ccc(SCc2cn3cc(Cl)ccc3n2)cc1 | inactive
CC(=O)Nc1ccc(S(=O)(=O)N2CCn3cccc3C2C)cc1 (stereo not drawn) | inactive
CN1CCN(C2=C(NS(=O)(=O)c3cccs3)C(=O)c3ccccc3C2=O)CC1 | inactive
Cc1cc(C(=O)Nc2ccc([N+](=O)[O-])cn2)cs1 | inactive
CCOC(=O)c1cc2sccc2n1CC(=O)N1c2ccccc2CC1C (stereo not drawn) | inactive
O=C(Nc1ccc2c(c1)OCCO2)c1cccc(Cl)c1Cl | inactive
O=C(c1nnsc1S(=O)(=O)c1ccc(Cl)cc1)N1CCOCC1 | inactive
CC(C)(CO)NC(=O)c1ccc2nc(Cc3cccc(Cl)c3)oc2c1 | inactive
COc1ccc2cc3cc(C(=O)NCCc4ccc(OC)c(OC)c4)oc3nc2c1 | inactive
Cc1ccccc1C(=O)O/N=C(\N)c1ccc([N+](=O)[O-])cc1 | inactive
Nc1ccc(-c2ncc(-c3ccccc3)o2)cc1 | inactive
CCOC(=O)CSC1=NC(=O)/C(=C\c2ccc(OC(C)=O)cc2)S1 | inactive
CCOC(=O)CSC1=NC(=O)/C(=C\c2ccc(Cl)cc2)S1 | inactive
CC(Oc1ccccc1)C(=O)Nc1nc(-c2ccccn2)cs1 (stereo not drawn) | inactive
CC(C)(C)C1CCC(OC(=O)CN2CCCCC2)CC1 (stereo not drawn) | inactive
CC(O)CNC(=O)C1CCN(Cc2ccc(OCc3ccccc3)cc2)CC1 (stereo not drawn) | inactive
Cc1cc(C(=O)CN2C(=O)c3ccccc3S2(=O)=O)c(C)n1-c1ccccc1 | inactive
O=C(N/N=C\c1cc(Br)ccc1O)c1ccc(S(=O)(=O)N2CCCCC2)cc1 | inactive
COC(=O)[C@@H](C)NC(=O)c1ccc2oc(CCc3ccccc3)nc2c1 | inactive
O=C(Nc1nc2ccccc2s1)c1ccccc1[N+](=O)[O-] | inactive
Cc1nc2nc(C)c(NS(=O)(=O)c3ccc4c(c3)CCCC4)c(=O)n2[nH]1 | inactive
COc1ccc(/C=C2\SC(=O)N(CCCC(=O)Nc3cc(Cl)ccc3C(=O)O)C2=O)cc1 | inactive

SMILES | outcome
CC(C)c1ccc(CNc2ncccn2)cc1 | inactive
COC(=O)c1ccc(/C=C(\C#N)C(=O)NC(C)c2ccccc2)cc1 (stereo not drawn) | inactive
Clc1ccc(-c2nc(-c3ccncc3)no2)c(Cl)c1 | inactive
Cc1ccc(C2CC(C(F)(F)F)n3nc(C(=O)NCc4c(C)nn(C)c4C)c(Cl)c3N2)cc1 (stereo not drawn) | inactive
Cc1nn(-c2ccccc2Cl)c(Cl)c1/C=N/Nc1cccc(C(=O)O)c1 | inactive
O=C(Nc1ccc(OC(F)(F)F)cc1)c1[nH]ncc1[N+](=O)[O-] | inactive
C=CCNC(=O)Cn1nnc(-c2ccc(-c3ccc(OC)cc3)cc2)n1 | inactive
C=CCOc1ccc(/C=C2\SC(=S)N(CCC(=O)O)C2=O)cc1 | inactive
CCc1nc2oc3ccccc3c(=O)c2cc1C(=O)OC | inactive
COc1ccc(S(=O)(=O)N2CCCCC2)cc1NC(=O)c1ccc([N+](=O)[O-])o1 | inactive
CCCCOC(=O)c1[nH]c(C)c(C(=O)OC)c1C | inactive
Oc1ccc(CNc2ccccc2F)c2cccnc12 | inactive
O=C(Cn1ncc(Cl)c(Cl)c1=O)c1ccc(Cl)cc1 | inactive
Nc1nnnn1/N=C/C(Br)=C/c1ccccc1 | inactive
Cc1ccsc1C(=O)OCC(=O)Nc1sccc1C(N)=O | inactive
CN(C)c1nc(C=C(C#N)C#N)c(Cl)n1-c1ccc(F)cc1 | inactive
COc1ccc(/C=N/Nc2ccccn2)cc1OC | inactive
COc1ccc(-c2cc(-c3ccccc3O)[nH]n2)cc1OC | inactive
CCCCNC(=O)Nc1ccc(C2SCCS2)cc1 | inactive
CN(C)Cc1c(O)ccc2c1O/C(=C\C=C\c1ccccc1)C2=O | inactive
Cc1nc2ccccn2c1C(=O)/C=C/c1cccc([N+](=O)[O-])c1 | inactive
O=C(/C=C/c1cccc([N+](=O)[O-])c1)n1cnc2ccccc21 | inactive
